Source: ChEMBL document CHEMBL3988442, “University of Dundee, Small-Polar-MMV Screening Library” (2021)
For some of these results: Measured potencies and affinities stand elsewhere.

How the values were obtained:
Parameters in all cases: scale not given: direction of the effect not stated beside the values
[1] = biological target: Protein translocase subunit SecA (Escherichia coli (strain K12)) (UniProt P10408); assay: Assay to Identify E. coli SecA ATPase Inhibitors; type: functional; conditions: 30 µM
[2] = biological target: T1, Ubiquitin-activating enzyme e1, putative (Leishmania donovani (strain BPK282A1)) (UniProt E9BSI1); assay: Leishmania donovani Ubiquitin Activating Enzyme (LdE1); type: functional; conditions: 30 µM
T1 sequence (whole entry): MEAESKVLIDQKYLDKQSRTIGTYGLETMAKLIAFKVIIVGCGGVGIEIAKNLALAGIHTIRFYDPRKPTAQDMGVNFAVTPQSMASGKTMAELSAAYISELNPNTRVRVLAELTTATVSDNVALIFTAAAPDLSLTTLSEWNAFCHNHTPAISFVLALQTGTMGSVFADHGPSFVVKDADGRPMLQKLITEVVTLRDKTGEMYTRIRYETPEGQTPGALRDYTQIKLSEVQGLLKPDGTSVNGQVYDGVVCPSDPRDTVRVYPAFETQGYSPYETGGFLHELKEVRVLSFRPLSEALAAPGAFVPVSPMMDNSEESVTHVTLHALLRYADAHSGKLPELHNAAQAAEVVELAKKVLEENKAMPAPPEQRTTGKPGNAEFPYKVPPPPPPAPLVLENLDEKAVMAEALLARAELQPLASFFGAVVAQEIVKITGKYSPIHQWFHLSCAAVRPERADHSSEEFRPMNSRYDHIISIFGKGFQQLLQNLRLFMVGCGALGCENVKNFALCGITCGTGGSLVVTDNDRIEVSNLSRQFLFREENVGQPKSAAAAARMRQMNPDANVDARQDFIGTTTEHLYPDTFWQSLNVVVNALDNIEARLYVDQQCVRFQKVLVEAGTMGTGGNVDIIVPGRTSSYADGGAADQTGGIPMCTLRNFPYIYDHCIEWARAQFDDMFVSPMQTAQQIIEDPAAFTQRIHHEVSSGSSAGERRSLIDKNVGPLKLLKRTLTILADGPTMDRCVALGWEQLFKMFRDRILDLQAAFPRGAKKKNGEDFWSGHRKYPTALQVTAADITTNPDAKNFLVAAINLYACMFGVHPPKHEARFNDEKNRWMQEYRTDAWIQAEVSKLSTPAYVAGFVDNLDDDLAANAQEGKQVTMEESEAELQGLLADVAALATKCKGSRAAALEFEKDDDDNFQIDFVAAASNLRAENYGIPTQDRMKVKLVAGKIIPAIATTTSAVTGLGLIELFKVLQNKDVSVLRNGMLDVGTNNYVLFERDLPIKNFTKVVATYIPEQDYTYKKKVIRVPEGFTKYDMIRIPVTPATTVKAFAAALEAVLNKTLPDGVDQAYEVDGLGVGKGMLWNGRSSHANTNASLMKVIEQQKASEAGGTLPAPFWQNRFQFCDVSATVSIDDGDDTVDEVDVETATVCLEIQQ

[3] = biological target: AMP-activated protein kinase, AMPK (Homo sapiens) (UniProt P54646+O43741+P54619+Q9UGJ0+Q9Y478+Q13131+Q9UGI9); assay: AMP-dependent Kinase enzyme assay. An in vitro enzyme assay that detects ADP turnover that is directly proportional to AMPK activity. This uses naive AMPK that is activated during the assay with MK-8722; type: functional; conditions: 30 µM
[4] = biological target: Sialic acid-binding Ig-like lectin 9 (Homo sapiens) (UniProt Q9Y336); assay: Hs-Siglec9 ALPHAscreen SOP 20170721; conditions: 10 µM
Trypanosoma cruzi = assay: Trypanosoma cruzi phosphomannomutase and mannose-1-phosphate guanylyltransferase assay; type: functional; conditions: 10 µM
[5] = biological target: T2, Arginase-2, mitochondrial (Homo sapiens) (UniProt P78540); assay: in vitro enzyme assay to detect the production of urea directly proportional to the activity of Arginase II; type: functional; conditions: 33.3 µM; further: in the data most compounds retested in dose-response had high values
T2 sequence (whole entry): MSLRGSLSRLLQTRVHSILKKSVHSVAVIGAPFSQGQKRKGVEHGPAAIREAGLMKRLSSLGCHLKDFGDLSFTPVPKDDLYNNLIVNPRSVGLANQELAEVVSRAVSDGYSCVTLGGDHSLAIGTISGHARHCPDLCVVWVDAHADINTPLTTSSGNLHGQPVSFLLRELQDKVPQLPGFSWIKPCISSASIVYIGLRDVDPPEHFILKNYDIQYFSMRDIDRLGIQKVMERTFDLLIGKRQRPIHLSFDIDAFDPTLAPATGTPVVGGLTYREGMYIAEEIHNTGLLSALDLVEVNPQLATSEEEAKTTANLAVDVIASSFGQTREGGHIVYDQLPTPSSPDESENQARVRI

[6] = biological target: T3, Proteasome subunit beta (Trypanosoma cruzi) (UniProt O96673); assay: Trypanosoma cruzi proteasome chymotrypsin-like activity (TcProtChymo) assay.; further: in the data most compounds retested in dose-response had high values; type: functional; conditions: 9.37 µM
T3 sequence (whole entry): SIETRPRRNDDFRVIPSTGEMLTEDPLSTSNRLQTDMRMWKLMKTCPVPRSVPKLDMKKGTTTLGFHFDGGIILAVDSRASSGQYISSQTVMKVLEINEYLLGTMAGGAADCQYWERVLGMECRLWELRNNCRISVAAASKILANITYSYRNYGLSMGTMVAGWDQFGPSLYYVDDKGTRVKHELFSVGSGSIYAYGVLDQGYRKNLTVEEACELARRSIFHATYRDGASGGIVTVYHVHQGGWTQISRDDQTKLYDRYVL

Homo sapiens = organism: Homo sapiens; assay: To identify inhibition of the IFN signalling (Jak-Stat) pathway via expression of an eGFP reporter gene under the control of an IFN-stimulated response element (ISRE) containing MxA promoter.; type: functional; conditions: 30 µM
[7] = biological target: T4, Tyrosyl-tRNA synthetase, putative (Trypanosoma cruzi (strain CL Brener)) (UniProt Q4DSP6); assay: Trypanosoma cruzi tyrosyl tRNA synthetase (TcYRS) _High Tyrosine SOP; type: functional; conditions: 30 µM; further: in the data most compounds retested in dose-response had high values
T4 sequence (whole entry): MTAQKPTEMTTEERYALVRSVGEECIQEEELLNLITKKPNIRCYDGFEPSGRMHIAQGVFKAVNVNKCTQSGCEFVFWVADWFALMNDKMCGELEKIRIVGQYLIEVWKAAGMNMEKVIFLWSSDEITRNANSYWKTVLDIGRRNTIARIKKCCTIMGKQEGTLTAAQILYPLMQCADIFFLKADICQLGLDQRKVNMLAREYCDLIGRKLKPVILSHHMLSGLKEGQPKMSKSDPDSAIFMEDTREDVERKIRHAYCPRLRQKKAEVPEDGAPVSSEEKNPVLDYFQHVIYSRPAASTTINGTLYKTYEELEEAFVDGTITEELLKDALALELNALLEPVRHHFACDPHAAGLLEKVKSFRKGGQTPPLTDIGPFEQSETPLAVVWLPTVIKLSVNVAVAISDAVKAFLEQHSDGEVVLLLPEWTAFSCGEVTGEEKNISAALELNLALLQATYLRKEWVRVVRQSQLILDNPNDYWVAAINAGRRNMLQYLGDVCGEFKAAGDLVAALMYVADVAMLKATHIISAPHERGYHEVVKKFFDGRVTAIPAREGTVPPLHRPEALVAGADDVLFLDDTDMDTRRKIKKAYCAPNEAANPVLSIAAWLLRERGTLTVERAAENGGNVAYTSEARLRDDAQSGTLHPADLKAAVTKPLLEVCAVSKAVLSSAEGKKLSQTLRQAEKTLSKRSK

[8] = biological target: T4, Tyrosyl-tRNA synthetase, putative (Trypanosoma cruzi (strain CL Brener)); assay: Trypanosoma cruzi tyrosyl tRNA synthetase (TcYRS) SOP; type: functional; conditions: 30 µM
[9] = biological target: Chromo domain-containing protein 1 (Saccharomyces cerevisiae (strain ATCC 204508 / S288c) (Baker's yeast)) (UniProt P32657); assay: ScCHD-1 Enzyme Inhibition Assay; type: functional; conditions: 30 µM; further: in the data most compounds retested in dose-response had high values
Chain of Chromo domain-containing protein 1 (Saccharomyces cerevisiae (strain ATCC 204508 / S288c) (Baker's yeast)) (P32657 whole entry, the tested form may be a part): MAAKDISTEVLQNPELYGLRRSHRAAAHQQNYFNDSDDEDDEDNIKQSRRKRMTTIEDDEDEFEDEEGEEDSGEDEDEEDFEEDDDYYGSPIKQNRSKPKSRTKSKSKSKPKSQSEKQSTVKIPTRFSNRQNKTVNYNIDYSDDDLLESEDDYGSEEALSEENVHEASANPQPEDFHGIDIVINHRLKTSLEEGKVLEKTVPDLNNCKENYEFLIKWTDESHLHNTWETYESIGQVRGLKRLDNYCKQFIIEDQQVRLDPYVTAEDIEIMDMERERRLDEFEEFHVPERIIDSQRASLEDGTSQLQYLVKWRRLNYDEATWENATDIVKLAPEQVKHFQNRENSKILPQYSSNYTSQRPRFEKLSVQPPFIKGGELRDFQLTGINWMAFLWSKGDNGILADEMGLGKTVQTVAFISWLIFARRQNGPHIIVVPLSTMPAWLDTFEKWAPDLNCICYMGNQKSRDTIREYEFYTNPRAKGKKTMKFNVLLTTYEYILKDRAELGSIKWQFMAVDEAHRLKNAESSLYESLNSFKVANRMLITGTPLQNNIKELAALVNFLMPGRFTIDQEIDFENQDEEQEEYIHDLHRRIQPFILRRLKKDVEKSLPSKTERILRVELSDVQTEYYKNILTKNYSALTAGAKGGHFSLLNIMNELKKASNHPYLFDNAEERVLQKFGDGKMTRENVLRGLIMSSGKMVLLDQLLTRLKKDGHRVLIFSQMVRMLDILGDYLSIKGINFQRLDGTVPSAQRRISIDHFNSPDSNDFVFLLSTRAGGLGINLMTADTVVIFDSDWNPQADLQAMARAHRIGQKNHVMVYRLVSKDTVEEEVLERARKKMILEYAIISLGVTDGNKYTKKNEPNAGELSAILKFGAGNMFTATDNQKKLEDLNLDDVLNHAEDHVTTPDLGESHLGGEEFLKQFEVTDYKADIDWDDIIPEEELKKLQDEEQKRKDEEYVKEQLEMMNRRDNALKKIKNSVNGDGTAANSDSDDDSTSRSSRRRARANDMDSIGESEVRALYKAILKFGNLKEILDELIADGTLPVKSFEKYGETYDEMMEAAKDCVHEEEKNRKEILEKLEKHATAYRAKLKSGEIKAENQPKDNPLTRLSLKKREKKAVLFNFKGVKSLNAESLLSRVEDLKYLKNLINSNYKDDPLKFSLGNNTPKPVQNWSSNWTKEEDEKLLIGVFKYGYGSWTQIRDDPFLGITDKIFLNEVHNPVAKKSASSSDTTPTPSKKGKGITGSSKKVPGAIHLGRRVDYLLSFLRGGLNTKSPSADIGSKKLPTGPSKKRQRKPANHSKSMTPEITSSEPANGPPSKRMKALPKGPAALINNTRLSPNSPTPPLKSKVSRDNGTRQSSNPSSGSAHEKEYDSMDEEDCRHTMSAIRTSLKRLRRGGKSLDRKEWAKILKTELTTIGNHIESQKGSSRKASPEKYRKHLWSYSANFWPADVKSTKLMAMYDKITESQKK

Chain of Sialic acid-binding Ig-like lectin 9 (Homo sapiens) (Q9Y336 whole entry): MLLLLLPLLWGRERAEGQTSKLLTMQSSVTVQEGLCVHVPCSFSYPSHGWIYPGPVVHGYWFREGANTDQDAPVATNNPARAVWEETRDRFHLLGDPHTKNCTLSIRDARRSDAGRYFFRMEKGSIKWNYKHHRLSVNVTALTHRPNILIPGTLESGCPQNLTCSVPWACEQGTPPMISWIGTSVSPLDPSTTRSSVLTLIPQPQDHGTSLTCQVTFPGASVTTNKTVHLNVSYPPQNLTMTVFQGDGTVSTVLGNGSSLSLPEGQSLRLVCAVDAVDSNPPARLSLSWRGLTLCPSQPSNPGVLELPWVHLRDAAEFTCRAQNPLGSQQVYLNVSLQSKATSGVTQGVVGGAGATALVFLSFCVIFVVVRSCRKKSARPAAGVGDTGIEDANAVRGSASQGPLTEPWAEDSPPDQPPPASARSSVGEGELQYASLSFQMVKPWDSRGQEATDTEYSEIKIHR
Chain of Protein translocase subunit SecA (Escherichia coli (strain K12)) (P10408 whole entry): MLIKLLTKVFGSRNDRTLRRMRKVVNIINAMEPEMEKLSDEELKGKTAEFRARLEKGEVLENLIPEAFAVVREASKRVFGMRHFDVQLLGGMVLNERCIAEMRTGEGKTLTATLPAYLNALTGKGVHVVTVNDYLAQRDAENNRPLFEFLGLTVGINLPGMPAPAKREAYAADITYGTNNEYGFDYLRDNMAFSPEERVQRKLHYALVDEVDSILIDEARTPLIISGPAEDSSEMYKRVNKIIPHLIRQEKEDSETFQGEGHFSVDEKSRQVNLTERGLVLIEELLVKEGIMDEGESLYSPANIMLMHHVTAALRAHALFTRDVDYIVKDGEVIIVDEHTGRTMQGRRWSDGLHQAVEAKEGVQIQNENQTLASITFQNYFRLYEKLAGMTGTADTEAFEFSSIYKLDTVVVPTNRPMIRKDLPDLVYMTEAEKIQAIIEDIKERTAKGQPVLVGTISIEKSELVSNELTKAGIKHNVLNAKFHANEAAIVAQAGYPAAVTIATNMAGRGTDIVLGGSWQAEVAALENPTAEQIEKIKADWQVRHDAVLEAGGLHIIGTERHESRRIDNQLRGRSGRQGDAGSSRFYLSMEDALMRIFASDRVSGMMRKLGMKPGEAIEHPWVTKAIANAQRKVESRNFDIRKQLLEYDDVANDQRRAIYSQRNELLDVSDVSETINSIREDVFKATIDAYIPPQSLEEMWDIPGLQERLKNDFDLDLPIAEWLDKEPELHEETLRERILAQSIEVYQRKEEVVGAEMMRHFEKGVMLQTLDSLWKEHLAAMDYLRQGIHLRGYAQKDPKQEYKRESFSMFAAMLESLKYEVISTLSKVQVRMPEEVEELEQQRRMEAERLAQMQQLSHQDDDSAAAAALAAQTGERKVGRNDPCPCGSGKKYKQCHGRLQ

Row | Compound | Percent Effect [1] [%] | Percent Effect [2] [%] | Percent Effect [3] [%] | Percent Effect [4] [%] | Percent Effect (Trypanosoma cruzi) [%] | Percent Effect [5] [%] | Percent Effect [6] [%] | Percent Effect (Homo sapiens) [%] | Percent Effect [7] [%] | Percent Effect [8] [%] | Percent Effect [9] [%]
1 | CC(Cn1ccnc1)NC(=O)C1(c2ccc3c(c2)OCCO3)CCCC1 (stereo not drawn) | -1.6 | 20.2 | -9.88 | -5.21 | 1.79 | -2.66 | 15.2 | 10.3 | 6.4 | 24.1 | -7.42
2 | Cc1cc(C)n(CC2CN(CCOc3cccc(F)c3)CCO2)n1 (stereo not drawn) | -4.88 | 7.89 | 0.382 | 4.47 | 1.59 | -3.24 | 1.1 | 24.5 | 4.43 | 16.1 | -3.81
3 | Cc1csc(N2CCN(Cc3ccccn3)CC2C)n1 (stereo not drawn) | -3.15 | 5.48 | -20.3 | -2.48 | -2.74 | 0.909 | 13.3 | 19.9 | 9.68 | 12.5 | -2.29
4 | CCSc1cc(C(=O)NCCC(=O)Nc2ccccn2)ccn1 | -5.48 | 2.74 | -2.02 | 1.7 | 6.27 | 0.909 | 8.16 | 15.8 | 5.38 | 17.5 | -3.9
5 | c1cnc(N2CCOC3(CCN(CC4CCCCC4)CC3)C2)nc1 | 0.617 | 13.3 | 14.1 | -0.802 | -5.12 | -2.1 | 14.7 | 10.1 | 5.32 | 11.5 | -3.47
6 | CC(C)CCN1Cc2c(C(=O)O)ncn2-c2ccccc2S1(=O)=O | 0.538 | 16.2 | 16.3 | -10.3 | -3.42 | 0.319 | 10.7 | 10.4 | 4.32 | 10.3 | -8.5
7 | c1ccc(C[C@H]2CN(Cc3nccs3)CC[C@H]2OCC2CC2)cc1 | -4.65 | 2.67 | 3.57 | 3.38 | -0.591 | -2.56 | 4.32 | 21.5 | 3.19 | 11.5 | -3.05
8 | CS(=O)(=O)NC[C@]12COC[C@H]1CN(C(=O)Cc1ccccc1F)C2 | 0.295 | -101 | 5.66 | -7.42 | -7.2 | -4.52 | 6.44 | -5.85 | -125 | -232 | -6.07
